This is a sample that favours compounds with a hit; in the whole collection about 27% have one here.
CYP2C9 act: human CYP2C9 activators, primary screen, biochemical, luminescence. 96,000 tested, 1.4% active. Cytochrome P450 2C9 (Homo sapiens), P11712. recombinant CYP2C9, luciferin-H conversion; stronger effect = higher value; factor 1 = untreated enzyme, 0 = blocked. activation factor at 5 µM;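 active means activation factor of 2 or more for CYP2C9 at a 5 µM dose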;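 further: 0 = sulfaphenazole-blocked wells and 1 = vehicle-only wells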
CYP2C19 activ: human CYP2C19 activators, primary screen, biochemical, luminescence. AID 1025, 2008. Cytochrome P450 2C19 (Homo sapiens), P33261. 96,000 tested, under 10 active. activation factor at 5 µM. recombinant CYP2C19, luciferin-H EGE luminescence; stronger effect = higher value; 0 = fully inhibited enzyme, 1 = untreated enzyme;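 active means activation factor of at least 2 at 5 µM in the primary screen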;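 further: 0 = wells with 2.5 mM tranylcypromine and 1 = vehicle-only wells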
Target sequence (P33261 whole entry, looked up): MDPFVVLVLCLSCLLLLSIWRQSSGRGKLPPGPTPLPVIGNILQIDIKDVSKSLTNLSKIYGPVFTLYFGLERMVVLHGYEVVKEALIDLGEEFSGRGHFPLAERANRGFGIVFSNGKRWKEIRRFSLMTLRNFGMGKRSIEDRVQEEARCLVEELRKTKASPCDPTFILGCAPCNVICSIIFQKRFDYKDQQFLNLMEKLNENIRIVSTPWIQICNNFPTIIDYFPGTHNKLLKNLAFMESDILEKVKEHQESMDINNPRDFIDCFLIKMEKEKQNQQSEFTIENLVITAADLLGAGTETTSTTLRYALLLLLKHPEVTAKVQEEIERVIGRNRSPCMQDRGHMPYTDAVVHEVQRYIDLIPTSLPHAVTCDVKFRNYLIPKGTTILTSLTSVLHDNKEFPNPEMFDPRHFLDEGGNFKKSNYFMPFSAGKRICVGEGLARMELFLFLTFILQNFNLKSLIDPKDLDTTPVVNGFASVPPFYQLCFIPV
CYP2C9 inh: blockers of cytochrome P450 2C9 activity – biochemical, luminescence, ADME assay, primary screen. P11712. CYP2C9 Supersomes, luciferin-H conversion. inhibition, % at 5 µM. 96,000 tested, 20% active. AID 777, 2007;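 active means blocking of liver enzyme CYP2C9 beyond about 50% at 5 µM, limit read from the data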
Cav3 T inh: Cav3.2 calcium influx blockers – cell-based, Fluo-4 calcium fluorescence, FDSS, MLSMR library, primary screen; Cav3.2-expressing cells; stronger effect = lower value; B-score at 10 µM; 100,000 tested, 4% active; AID 449739, 2010;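 active means single-dose well whose peak fluorescence ratio is a statistical outlier from its plate by either plate-standardised score or position-corrected B-score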
CYP2C19 inh: blockers of cytochrome P450 2C19 activity – biochemical, luminescence, ADME assay, primary screen; inhibition, % at 5 µM; CYP2C19 Supersomes, luciferin-H EGE luminescence, 30 min; 96,000 tested, 21% active;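 active means CYP2C19 inhibition above a set limit at 5 µM in the primary screen, cut at about 50% in these data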;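 further: plate controls were negative control wells for no effect and 2.5 mM tranylcypromine positive control for full effect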
Active calls of the source: *; · = no result shown.

SMILES	CYP2C9 act	CYP2C19 activ	CYP2C9 inh	Cav3 T inh	CYP2C19 inh
Nc1nnc(SCC(=O)c2ccccc2)s1	1	0.8	0.4	0.371	21.0
Cc1nnsc1NC(=O)OCc1ccccc1Cl	0.7	0.2	28.2	-0.176	76.4*
CCCCCC(=O)NC(NC(=S)Nc1ccc(S(N)(=O)=O)cc1)C(Cl)(Cl)Cl (configuration not stated)	0.1	0.4	93.4*	1.74	60.1*
CCOC(=O)C1=NN(c2cccc(Cl)c2)C2=NC(C)=C(C(=O)OC)C(c3cccs3)N12 (configuration not stated)	·	·	·	-3.33	·
C=CCn1c(=O)c2c(C)c(C)sc2n2c(Nc3ccc(OC)cc3)nnc12	0.1	0.8	91.0*	0.702	22.9
COc1ccc(Br)c2oc(SC)cc(=O)c12	·	·	·	0.376	·
CCCCOC(=O)CSc1nnc(N)s1	0.8	0.5	15.8	1.26	51.7*
Cc1nc(C(=O)Nc2cccc(Cl)c2Cl)nn1-c1cc(OC(C)C)c(Cl)cc1Cl	0.2	1.1	82.5*	·	-5.6
CCC(=O)NC(=S)Nc1ccc(S(=O)(=O)NC(C)C)cc1	0.8	0.9	15.4	0.0504	11.1
O=C(C1CCCCN1S(=O)(=O)c1ccc(F)cc1)N1CCN(c2ccccc2F)CC1 (configuration not stated)	0.6	0.6	35.5	-0.336	39.0
COc1ccc(OC)c(NC2c3ccccc3C(=O)N2c2cccnc2)c1 (configuration not stated)	0.3	0.4	67.0*	0.0192	56.8*
COc1ccc(CCNC(=O)COC(=O)c2cnccn2)cc1	0.8	0.6	19.2	-0.0433	35.1
Cc1ccc2oc(=O)c3cnn(CC(=O)N4CCCc5ccccc54)c3c2c1	0.4	1	55.1*	1.48	-1.8
COc1ccc(C)cc1NC(=O)CN1CCN(S(=O)(=O)c2ccc(C(C)C)cc2)CC1	0.1	0.1	87.8*	-1.12	85.9*
N#CCC(=O)Nc1sc2c(c1C(N)=O)CCCC2	·	·	·	0.969	·
O=C(CCCNS(=O)(=O)c1cccc2nsnc12)NCc1ccc(F)cc1	1.2	1	-19.6	0.232	4.8
Clc1ccc2c(c1)C=Nc1c(NCc3ccccc3)ncnc1O2	0.6	0.9	36.3	0.326	12.4
COc1ccc(C(=O)N2CCN(Cc3ccccc3C)CC2)cc1OC	1.6	0.5	-59.2	0.312	47.8
NS(=O)(=O)c1ccc(NS(=O)(=O)c2cccs2)cc1	0.8	0.9	21.8	0.942	8.0
CC(c1ccco1)N(C(=O)CSc1ccc(Br)cc1)c1ccccn1 (configuration not stated)	0.1	0	89.8*	-4.54*	97.7*
CN1C[C@@H]2C(c3ccc(C(F)(F)F)cc3)C3(c4ccc(C#N)cc4)CC2(C3)[C@H]1c1ccccc1 (some centres not stated)	·	·	·	-1.24	·
Cc1ccc(OCc2ccoc2C(=O)O)cc1C	1.1	1	-14.5	0.619	-2.1
Cc1ccc(N(C(=O)Cc2c[nH]c3ccccc23)C(C(=O)NC2CCCCC2)c2ccco2)cc1 (configuration not stated)	0.1	0.2	94.0*	-4.82*	84.2*
NC(=O)c1c(NC(=O)Cc2cccs2)sc2c1CCC2	0.4	0.6	58.0*	-0.381	43.9
COC(=O)c1cc(Br)c(=O)n(CCN2CCCCC2)c1	1	1	2.0	1.09	-1.3
SMILES	CYP2C9 act	CYP2C19 activ	CYP2C9 inh	Cav3 T inh	CYP2C19 inh
O=C(Nc1cccc2cccnc12)c1cccnc1	2.1*	0.5	-112.4	0.31	46.2
COC(=O)c1ccccc1CON1C(=O)C(C)(C)N(OCc2ccccc2C(=O)OC)C(=O)C1(C)C	0.7	0.7	25.8	-0.301	26.8
Cc1ccc2nc(Nc3nc(CSc4nnnn4-c4ccccc4)cc(=O)[nH]3)nc(C)c2c1	0.2	0.3	79.7*	-0.934	67.0*
CC1=C(C(=O)Nc2ccccc2)C(c2ccco2)NC(=S)N1 (configuration not stated)	0.9	0.9	11.4	-0.0299	14.5
COCC(=O)Nc1cc([N+](=O)[O-])ccc1C	0.9	1	9.4	-0.0101	0.0
O=C1NC2(CCCCCC2)N=C1c1ccc(F)cc1	0.9	0.6	9.4	-0.0213	39.7
Cc1cc(NC(=O)C2C3C(=O)N(Cc4ccc(Cl)cc4)C(C(=O)NCc4ccccc4)C34C=CC2(C)O4)no1 (configuration not stated)	0.2	0.6	83.1*	-1.29	40.0
O=C(CCc1ccc(S(=O)(=O)NCCc2ccccc2)cc1)Nc1ccc2c(c1)OCO2	0.2	0.1	84.2*	0.989	90.3*
O=C1/C(=C/c2cccnc2)Oc2cc(OS(=O)(=O)c3ccccc3)ccc21	0.4	0.7	56.5*	-0.575	34.8
CCCCC(=NCCO)C1=C(O)C(C(=O)OC)C(C)(C)CC1=O (configuration not stated)	0.8	0.9	18.3	0.998	9.4
C=CCc1c(C)nc(SC)nc1Nc1ccc(C(C)=O)cc1	0	0.1	97.2*	0.0881	94.5*
CCOC(=O)c1[nH]c2ccccc2c1NC(=O)NC1CCCCC1	0.4	0.9	55.0*	0.733	13.4
Cc1nnc(SCC(=O)N2c3ccccc3CC2C)s1 (configuration not stated)	0.9	0.3	14.5	0.415	69.4*
CCn1c(SCC(=O)c2cc(OC)ccc2OC)nnc1C(C)C	0.6	0	40.6	0.815	98.7*
COc1ccccc1C1CC(c2ccccc2)Nc2ncnn21 (configuration not stated)	0.6	0.1	37.3	-0.568	87.2*
COc1ccc(-n2c(=S)[nH]c3cc(C(=O)NCCCN4CCCC4=O)ccc3c2=O)c(OC)c1	1	1.1	-0.5	-0.0114	-7.3
CC(C)(C)n1nnnc1CN(Cc1ccc(F)cc1)Cc1ccco1	0.1	0.1	86.6*	-4.66*	92.8*
CCc1cc2c(=O)c(-c3cscn3)coc2cc1O	1.2	1.1	-16.6	·	-9.8
CC(C)c1nnc(NC(=O)CCC(=O)Nc2ccc(F)cc2)s1	1	1.1	-2.4	-0.0989	-12.4
CCOC(=O)c1cn(Cc2ccccc2)c(C(=O)OC(C)(C)C)c1O	·	·	·	-1.69	·
Cc1nc2c(C(=O)NCCC3=CCCCC3)c[nH]n2c(=O)c1Cl	0.4	1.1	56.0*	-4.3	-8.0
CC(SC1=NCCS1)C(=O)Nc1nnc(-c2ccc(F)cc2)s1 (configuration not stated)	0.9	1	5.7	-2.94	3.4
O=C1c2ccccc2C(=O)C1c1ccc2ccccc2n1	0.3	0.2	73.6*	-0.262	82.5*
CCOC(=O)C1=C(C)NC(=O)NC1c1c(OCC(=O)N2CCCCC2)ccc2ccccc12 (configuration not stated)	0.2	0.2	82.7*	-0.971	76.1*
CCCCCCOC(=O)/C=C/c1c(C)[nH]c(=O)[nH]c1=O	0.9	0.8	10.5	-0.149	18.2
